Assay outcomes: PubChem BioAssay, several laboratories
An excerpt weighted towards active compounds, which were near 3.3% of everything screened.
ERb SRC1 inh – blocks coactivator binding to human estrogen receptor beta; TR-FRET ER-beta LBD / SRC1-Cy5 peptide binding; receptor agonist-loaded with 1 µM estradiol; inhibition, % at 25.6 µM; actives 1.3% (n = 86,000); AID 633;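 active means compounds whose percent inhibition of the receptor-coactivator binding signal exceeds about 50% in the single-dose screen, limit read from the data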;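 further: 0% = receptor plus peptide wells without compound and 100% = peptide-only wells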
Target sequence (Q92731 whole entry, looked up, the tested form may be a part): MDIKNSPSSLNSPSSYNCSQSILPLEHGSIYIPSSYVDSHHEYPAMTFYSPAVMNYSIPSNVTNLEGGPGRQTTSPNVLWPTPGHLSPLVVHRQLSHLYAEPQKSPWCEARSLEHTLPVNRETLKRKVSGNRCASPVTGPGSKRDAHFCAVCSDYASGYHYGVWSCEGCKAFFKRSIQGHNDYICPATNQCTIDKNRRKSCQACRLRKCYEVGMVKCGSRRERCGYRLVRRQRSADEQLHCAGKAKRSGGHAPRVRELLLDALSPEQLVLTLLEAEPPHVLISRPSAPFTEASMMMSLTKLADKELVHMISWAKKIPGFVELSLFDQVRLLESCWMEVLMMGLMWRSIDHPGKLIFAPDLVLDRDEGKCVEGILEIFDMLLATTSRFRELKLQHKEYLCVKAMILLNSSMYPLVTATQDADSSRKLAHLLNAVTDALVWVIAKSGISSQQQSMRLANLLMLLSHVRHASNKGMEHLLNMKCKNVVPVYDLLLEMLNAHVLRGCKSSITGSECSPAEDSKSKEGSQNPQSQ
Smad3 FoxH1 inh – inhibitors of human Smad3 transcription factor binding | actives 0.29% (n = 88,000) | P84022 | inhibition, % at 25 µM | TR-FRET Smad3/Dy647-FoxH1 peptide binding, europium anti-His;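 active means compounds that reduce the energy-transfer binding signal between the protein and its labelled peptide by more than half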;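 further: 0% = Smad3 plus labelled peptide maximal FRET and 100% = peptide-only background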
ERa coact pot – enhances coactivator binding to human estrogen receptor alpha; TR-FRET ERalpha-LBD/SRC-Cy5 coactivator binding, 2 h; 100 = basal binding, no effect; coactivator binding (% of control), % at 25.6 µM; actives 1.3% (n = 86,000); P03372; in the data active means activity above about 200%;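 further: binding measured in presence of low estradiol as agonist stimulus; 0% = peptide alone without receptor and 100% = receptor with peptide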
Candida biofilm – kills Candida albicans biofilms. C. albicans biofilm + clotrimazole, Alamar Blue. inhibition, % at 6 µM. actives 0.14% (n = 85,000);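 active means inhibition above 20%; inactive means inhibition below 20%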;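 further: preformed 24 hr biofilms exposed to compound for 48 hr; 0% = biofilm without compound and 100% = blank killed by clotrimazole plus chlorhexidine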
FAK blocker – inhibitors of human focal adhesion kinase; Q05397; inhibition, %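 (tested at 7 µM)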; biochemical FAK kinase activity assay; actives 0.84% (n = 97,000); in the data active means inhibition above about 19%;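 further: 0% = DMSO and 100% = reference compound high control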
ERa coact inh – ER-alpha (human) coactivator binding inhibition; TR-FRET ER-alpha LBD / SRC-1 peptide, estradiol-bound; AID 629; P03372; actives 1.7% (n = 86,000); inhibition, % at 25.6 µM; in the data active means inhibition above about 50%;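 further: 0% = receptor plus peptide control and 100% = peptide only without receptor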
An asterisk follows results filed as active; . = no result shown; [ ] = remark or other dose.

SMILES | ERb SRC1 inh | Smad3 FoxH1 inh | ERa coact pot | Candida biofilm | FAK blocker | ERa coact inh
CC1(C)CC2CC(C)(CN2S(=O)(=O)c2cccc(N)c2)C1 (centres undefined) | 0 | 3 | 237*[fluorescence artefact?] | 4 | -4 | -8
CCOc1ccc(-c2nnn(CC(=O)c3cc(OC)ccc3OC)n2)cc1 | -10 | 1 | 146 | 8 | -4 | -7
Clc1ccc(Nc2nc(-c3ccncc3)cs2)cc1 | 44 | 2 | 117 | 8 | 17 | 76*
O=C(O)CCSCc1ccc(I)cc1 | . | -8 | . | . | . | .
Cc1cc(NC(=O)C2CCCCC2)n(-c2nc3ccccc3[nH]2)n1 | 7 | 5 | 91 | -1 | 3 | 18
O=C(O)C1CCCCC1C(=O)NCCCc1ccccc1 (centres undefined) | 3 | 17 | 268* | 5 | -1 | -2
CCc1nc(SCC(=O)Nc2ccc3c(c2)OCCO3)c2oc3ccccc3c2n1 | 57*[fluorescence artefact?] | 45 | 233*[fluorescence artefact?] | 4 | -74 | 64*[fluorescence artefact?]
Cc1ccc2cc(C3C(C#N)=C(N)Oc4c3ccc3cccnc43)c(=O)[nH]c2c1 (centres undefined) | 35 | 9 | 67 | 2 | 8 | 26
COc1ccc(C(=O)N/N=C2\C(=O)c3c(C)cc(C)cc3CC2(C)C)cc1 | . | -14 | . | . | . | .
O=c1c(Sc2ccccc2)c(C(F)(F)F)[nH]n1-c1ccccc1 | 10 | 2 | 102 | 2 | -6 | -2
O=C(CSc1ncnc2c1oc1ccccc12)NCc1ccc(F)cc1 | 57*[fluorescence artefact?] | 7 | 784*[fluorescence artefact?] | 9 | -7 | 49
Cc1ccc2[nH]c(=O)c(-c3nc4cc(C)ccn4c3NCc3ccco3)cc2c1 | 39 | 3 | 151 | 10 | . | 73*[fluorescence artefact?]
O=C(NC(Cc1ccccc1)C(=O)O)c1ccc(S(=O)(=O)N2CCCCC2)cc1 (centres undefined) | 4 | 0 | 103 | 5 | -1 | -4
COc1cc(-c2nc(-c3ccccc3)c(-c3cccs3)[nH]2)cc(OC)c1OC | -5 | 8 | 252* | 3 | 4 | 18
Cc1[nH]nc(N2CCCCCC2)c1[N+](=O)[O-] | -11 | 3 | 111 | 3 | -3 | -2
O=[N+]([O-])c1ccc2c(c1)c(S(=O)(=O)O)cc1nonc12 | . | 3 | . | . | . | .
O=C1c2ccccc2CC1(Cc1ccccc1)Cc1ccccc1 | -6 | -11 | 279* | 6 | -1 | 1
CCOc1ccc2nc(SCC(=O)c3ccc(C)s3)sc2c1 | 0 | -1 | 221* | 3 | -1 | 22
O=C(CSCc1ccc(Cl)cc1)NCC1CCCO1 (centres undefined) | -6 | 3 | 109 | 3 | 1 | -3
Cc1cc(C)cc(-n2c(C)cc(/C=N/NC(=O)c3cccc([N+](=O)[O-])c3C)c2C)c1 | . | . | . | . | 2 | .
COC(=O)c1cn(NC(=O)c2cccc(F)c2)c(=O)c2ccccc12 | -9 | -1 | 80 | 60* | -1 | 6
CCCn1c(CN(Cc2ccccc2)Cc2ccccc2)nc2c1c(=O)n(C)c(=O)n2C | -11 | -2 | 80 | 25* | . | -3
CC1C(=O)CC(c2ccco2)NC1c1ccco1 (centres undefined) | . | . | . | . | -2 | .
Cc1cc(C)nc(N2CCC(CNC(=O)CCc3ccccc3)CC2)n1 | -4 | -4 | 103 | 9 | -2 | -4
Cc1nc2ccc(S(=O)(=O)NCC(=O)NCCN3CCCCCC3)cc2s1 | 22 | -8 | 54 | 12 | 6 | 57*[fluorescence artefact?]
SMILES | ERb SRC1 inh | Smad3 FoxH1 inh | ERa coact pot | Candida biofilm | FAK blocker | ERa coact inh
Cc1nn(Cc2ccc(Cl)cc2)c(C)c1NC(=O)c1cc(-c2ccc3c(c2)OCO3)on1 | 19 | 6 | 74 | 9 | 7 | 70*[fluorescence artefact?]
Cc1onc(-c2ccccc2)c1C(=O)Nc1cccc2nsnc12 | 22 | 13 | 266* | 4 | -5 | 36
CC(C)c1nc2sc3c(NCc4ccco4)ncnc3c2c2c1COC(C)(C)C2 | 41 | -2 | 138 | -4 | 17 | 54*[fluorescence artefact?]
CCC(C)n1c(SCC(=O)NC(=O)Nc2ccc3c(c2)OCCO3)nc2ccccc2c1=O (centres undefined) | . | . | . | . | 3 | .
O=S(=O)(Nc1ccc(N2CCCCC2)cc1)c1cccs1 | 21 | -1 | 81 | 6 | 9 | 9
C=CCn1c(=O)/c(=C/c2ccc(C)o2)s/c1=C(/C#N)C(=O)c1ccccc1 | 25 | -3 | 85 | 6 | -5 | 12
CCOCCCn1c(=N)c(C(=O)NCc2ccc3c(c2)OCO3)cc2c(=O)n3ccccc3nc21 | 24 | 10 | 73 | 8 | 4 | 36
CCOc1cccc(CNn2cnnc2)c1OCc1ccccc1Cl | -12 | 6 | 102 | 2 | -2 | -5
CC(C)c1nc2sc3c(NCc4ccccc4)ncnc3c2c2c1COC(C)(C)C2 | 25 | 9 | 366*[fluorescence artefact?] | -1 | -1 | 10
Cc1cccc(CSc2nc3c(cc2C#N)CCC3)c1 | 68*[fluorescence artefact?] | 58*[fluorescence artefact?] | 179 | 5 | -3 | 21
COc1cccc(-n2nnc3c(=O)n(Cc4cccc(F)c4)cnc32)c1 | 17 | 13 | 269* | 6 | 1 | 19
COc1ccc(CCNS(=O)(=O)c2ccc(S(=O)(=O)N3CCCC3)cc2)cc1OC | 88*[fluorescence artefact?] | -9 | 108 | 5 | 1 | 7
Cn1nc([N+](=O)[O-])c2c(-c3nc4ccccc4s3)c(N)n(C3CCCCC3)c2c1=O | 65* | 12 | 4 | 6 | 0 | 93*
O=C(Nc1nc(-c2cccs2)cs1)c1cccc(S(=O)(=O)N2CCCCC2)c1 | -9 | 1 | 233* | 4 | -2 | -11
CC(=O)c1c(C)[nH]c(C(=O)OCC(=O)N(C)C)c1C | -7 | -6 | 111 | -2 | 1 | 2
O=c1c2ccccc2nc2n1CCCCC2 | -9 | 9 | 115 | 8 | -5 | -8
COCCOC(=O)c1c(C)n(C)c2ccc(OC(=O)C3CC3)cc12 | -8 | 1 | 121 | 6 | 4 | -7
O=C(Nc1nccs1)c1cc2c(s1)-c1ccccc1OC2 | . | . | . | . | 1 | .
O=C(COC(=O)c1cccs1)NCc1ccco1 | 53* | 5 | 77 | 6 | . | 53*[fluorescence artefact?]
COC(=O)c1ccc(OC)c(CSc2nnc(-c3ccc(C)cc3)o2)c1 | 14 | -14 | 455*[fluorescence artefact?] | -3 | . | 36
COc1ccc(N2C(=O)CCC(C(=O)N3CCOCC3)C2c2ccc(F)cc2)cc1 (centres undefined) | . | . | . | . | -4 | .
O=C(CC1Oc2ccc(Cl)cc2NC1=O)NC1CCCCCC1 (centres undefined) | -2 | 3 | 96 | 7 | 0 | -4
COc1ccc(-c2nc(-c3ccc(Br)cc3)no2)c(OC)c1 | 9 | -2 | 206*[fluorescence artefact?] | 0 | 0 | 13
Cn1c(C(=O)OC(C(=O)NC2CCCCC2)c2ccncc2)cc2sccc21 (centres undefined) | 27 | -1 | 263*[fluorescence artefact?] | 1 | 5 | 42
CCOC(=O)COc1cccc2c(=O)n(CC(=O)N3CCCc4ccccc43)ccc12 | 51*[fluorescence artefact?] | -8 | 97 | 13 | 2 | 10
